Source: PubChem
Only some compounds are listed: those with a hit (about 27% of all), similar ones and a draw of the others.
CYP2C19 act: human CYP2C19 activators, primary screen, biochemical, luminescence; AID 1025, 2008; 96,000 tested, under 10 active; activation factor at 5 µM; recombinant CYP2C19, luciferin-H EGE luminescence; hits give high values; 0 = fully inhibited enzyme, 1 = untreated enzyme; Cytochrome P450 2C19 (Homo sapiens), P33261;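 active means activation factor of at least 2 at 5 µM in the primary screen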;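 further: 0 = wells with 2.5 mM tranylcypromine and 1 = vehicle-only wells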
sEH act: soluble epoxide hydrolase activators, primary screen, biochemical, human sEH | 0.04% of 91,000 active | purified human sEH enzymatic activity, activator screen | activation, % at 2 µM | Bifunctional epoxide hydrolase 2 (Homo sapiens), P34913; in the data active means activation above about 37%
CYP2C19 inh: blockers of cytochrome P450 2C19 activity – biochemical, luminescence, ADME assay, primary screen; P33261; CYP2C19 Supersomes, luciferin-H EGE luminescence, 30 min; inhibition, % at 5 µM; 21% of 96,000 active; AID 778, 2007;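 active means CYP2C19 inhibition above a set limit at 5 µM in the primary screen, cut at about 50% in these data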;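 further: plate controls were negative control wells for no effect and 2.5 mM tranylcypromine positive control for full effect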
sEH inhibitor: soluble epoxide hydrolase inhibitors, primary screen, biochemical, human sEH; Bifunctional epoxide hydrolase 2 (Homo sapiens), P34913; recombinant human sEH enzymatic activity assay; inhibition, % at 2 µM; 0.34% of 91,000 active; in the data active means inhibition above about 80%
CYP2C9 act: human CYP2C9 activators, primary screen, biochemical, luminescence; activation factor at 5 µM; 1.4% of 96,000 active; recombinant CYP2C9, luciferin-H conversion; hits give high values; factor 1 = untreated enzyme, 0 = blocked;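 active means activation factor of 2 or more for CYP2C9 at a 5 µM dose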;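 further: 0 = sulfaphenazole-blocked wells and 1 = vehicle-only wells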
Target sequence (P11712 whole entry, looked up): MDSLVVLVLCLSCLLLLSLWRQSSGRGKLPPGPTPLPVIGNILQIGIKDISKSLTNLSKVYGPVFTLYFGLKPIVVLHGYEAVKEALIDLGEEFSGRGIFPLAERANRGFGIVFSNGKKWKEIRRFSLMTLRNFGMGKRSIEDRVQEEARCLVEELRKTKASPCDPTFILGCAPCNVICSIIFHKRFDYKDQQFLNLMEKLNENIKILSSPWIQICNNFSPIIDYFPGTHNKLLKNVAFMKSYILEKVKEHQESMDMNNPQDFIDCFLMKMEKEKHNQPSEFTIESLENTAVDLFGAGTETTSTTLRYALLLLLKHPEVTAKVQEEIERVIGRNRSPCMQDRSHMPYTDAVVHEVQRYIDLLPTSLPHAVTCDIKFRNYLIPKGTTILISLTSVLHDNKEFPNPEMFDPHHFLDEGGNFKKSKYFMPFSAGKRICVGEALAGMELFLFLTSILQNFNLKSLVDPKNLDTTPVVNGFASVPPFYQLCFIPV
CYP2C9 inh: blockers of cytochrome P450 2C9 activity – biochemical, luminescence, ADME assay, primary screen. inhibition, % at 5 µM. CYP2C9 Supersomes, luciferin-H conversion. AID 777, 2007. 20% of 96,000 active. P11712;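 active means blocking of liver enzyme CYP2C9 beyond about 50% at 5 µM, limit read from the data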
Starred values were filed as active, the others as inactive; . = no result shown.

SMILES | CYP2C19 act | sEH act | CYP2C19 inh | sEH inhibitor | CYP2C9 act | CYP2C9 inh
Cc1ccc(C(C)C)c(OCCNS(C)(=O)=O)c1 | 0.9 | 2.5 | 7.3 | -6.1 | 1 | 4.0
C=CCn1c(SCC(=O)NCc2ccc3c(c2)OCO3)nc2scc(-c3ccccc3)c2c1=O | 0.6 | -6.5 | 37.2 | 9.7 | 0.5 | 54.5*
O=C(NCc1ccco1)c1cccc(NC(=O)c2ccco2)c1 | 0.7 | -4.2 | 29.9 | 4.4 | 0.2 | 82.4*
CC1=CC(C)(C)Nc2ccc(OC(=O)CN3C(=O)c4cccc5cccc(c45)C3=O)cc21 | 0.7 | 21.2 | 26.9 | -17.5 | 0.6 | 40.3
CC1=Nc2ccccc2/C1=C\c1nc(-c2ccccc2)oc1O | 0.6 | -3.0 | 42.2 | 3.8 | 0.1 | 95.0*
O=C(c1ccccc1F)N1CCN(CC2CC3C=CC2C3)CC1 (stereo not drawn) | 0.3 | -7.7 | 68.8* | 8.2 | 0.9 | 5.9
COc1ccccc1Oc1cc(C#N)c(C#N)cc1-n1nnc2ccccc21 | 1 | 10.2 | -0.7 | -10.6 | 0.9 | 12.9
CC(C)NC(=O)c1ccccc1NC(=O)c1ccccc1N(C)S(C)(=O)=O | 1 | 1.2 | -4.7 | 2.3 | 0.9 | 14.9
Cc1cc(Nc2ccccc2)n(-c2ccc(Br)cc2)n1 | 0.1 | -3.8 | 90.4* | -0.5 | 0 | 96.9*
O=S(=O)(/N=C(/Sc1ccccc1)c1ccccc1)c1ccccc1 | 0 | 4.8 | 96.1* | -5.8 | 0 | 95.5*
COc1ccccc1CC(=O)Nc1ccc(O)cc1C(=O)O | 1.1 | -2.4 | -6.3 | 5.3 | 1 | 1.5
COc1c(F)c(F)c(C(=O)Nc2ccc(N3CCN(Cc4ccccc4)CC3)cc2)c(F)c1F | 1.2 | -28.3 | -22.2 | 29.6 | 0.4 | 57.4*
Cc1cc(C)n2cc(CSc3nnnn3-c3ccccc3C)nc2n1 | 0.6 | 9.5 | 35.1 | -9.4 | 2.7* | -174.2
Cc1ccccc1CSCC(=O)N/N=C/c1cccs1 | 0.4 | -23.5 | 61.4* | 25.3 | 0.7 | 31.6
Cc1n[nH]c(C)c1S(=O)(=O)N1CCCC(C(=O)Nc2nccs2)C1 (stereo not drawn) | 0.4 | -4.3 | 61.0* | 3.9 | 0.3 | 73.4*
COc1ccc(Cc2nnc(NC(=O)CSc3ccc(C)cc3)s2)cc1OC | 1 | -21.5 | -2.9 | 24.7 | 1 | -3.3
O=C(CSc1nnc(-c2cccnc2)n1-c1ccccc1)Nc1ccc2c(c1)OCO2 | 1.1 | 1.7 | -6.5 | -2.5 | 0.9 | 10.9
COc1cccc(N2CCN(c3c4c(nc5ncnn35)CCC4)CC2)c1 | 0.7 | 6.4 | 25.4 | -5.1 | 0.9 | 12.4
CC(C)(C)c1cc(NC(=O)c2cc(F)c(F)c(F)c2F)no1 | 1.1 | . | -11.6 | . | 1.1 | -10.4
COc1ccc(/C(O)=C2/C(=O)C(=O)N(c3ncccn3)C2c2ccc(OC)c(OC)c2)cc1 (stereo not drawn) | 1.2 | . | -17.2 | . | 1.2 | -24.8
O=S(=O)(Nc1ccc(Cc2ccncc2)cc1)c1ccc(Br)cc1 | 0 | -7.6 | 100.2* | 6.8 | 0 | 98.7*
O=C(OCn1ncc(Cl)c(Cl)c1=O)c1ccc(F)cc1 | 0.7 | 0.8 | 29.9 | 2.0 | 1.2 | -17.0
CO/N=C(/CS(=O)(=O)Cc1ccccc1Cl)c1ccc(Cl)cc1Cl | 0.5 | 9.4 | 52.4* | -7.4 | 1 | 3.6
CCOC(=O)c1ccc(COC(=O)CNC(=O)CNC(=O)c2ccc(OC)cc2)o1 | 0.7 | 0.3 | 30.6 | 1.9 | 0.5 | 46.3
Cc1ccc(Nc2nc(-c3c(C)nc4ncccn34)cs2)cc1 | 0.8 | -5.5 | 19.3 | 8.1 | 2* | -102.9
SMILES | CYP2C19 act | sEH act | CYP2C19 inh | sEH inhibitor | CYP2C9 act | CYP2C9 inh
Cc1cc(C(=O)NCc2cccs2)cs1 | 0.3 | -3.2 | 73.2* | 3.9 | 0.8 | 17.5
C=CCn1c(SCC(=O)N2CCCC2)nc2scc(-c3cccs3)c2c1=O | 0.9 | -3.9 | 10.3 | 3.5 | 1.1 | -6.1
COc1cccc(C2CC(c3ccccc3Cl)n3nc(N)nc3N2)c1 (stereo not drawn) | 0.2 | -5.0 | 84.6* | 4.7 | 0.8 | 17.2
Cc1nc(CC(=O)O)c(-c2ccccc2)s1 | 1 | 3.6 | -3.1 | -1.4 | 1 | 3.9
COc1ccc(C(=O)Cn2nnc(-c3ccccc3F)n2)cc1 | 0.5 | 4.8 | 54.9* | -4.8 | 1.4 | -41.2
CCn1nnnc1SCC(=O)Nc1ccc(OC)cc1 | . | 0.1 | . | 0.4 | . | .
C=CCn1cc(C(=O)NCc2ccco2)c(=O)c2cc(S(=O)(=O)N3CCCCCC3)ccc21 | 0.6 | -4.3 | 44.1 | 5.0 | 0.1 | 88.7*
CCOC(=O)C(C(=O)OCC)C1CS(=O)(=O)CC1C(C(=O)OCC)C(=O)OCC (stereo not drawn) | . | -6.0 | . | 5.7 | . | .
O=C(Nc1ccc(-c2noc(COc3ccccc3Cl)n2)cc1)c1ccco1 | . | 4.9 | . | -4.2 | . | .
Oc1ccccc1-c1cc(-c2ccc3c(c2)OCCO3)n[nH]1 | 0.8 | . | 21.1 | . | 0.7 | 26.8
COc1cc2nc(CN(CCC(C)C)Cc3nc4cc(OC)c(OC)cc4c(=O)[nH]3)[nH]c(=O)c2cc1OC | 0.7 | -12.1 | 34.0 | 11.8 | 0.4 | 55.9*
Cc1ccc2nc(-c3cccc(NC(=O)c4ccco4)c3)[nH]c2c1 | 0.1 | -22.0 | 90.6* | 22.1 | 0.1 | 90.8*
CCOC(=O)c1c(C)[nH]c(C(=O)COC(=O)C(C)N2C(=O)C3CCCCC3C2=O)c1C (stereo not drawn) | 0.4 | . | 55.3* | . | 0.5 | 51.8*
CCN=C(Nc1ccc2c(c1)OCO2)SC1CC(=O)N(c2ccc(OC)cc2)C1=O (stereo not drawn) | . | -3.0 | . | 4.4 | . | .
Cn1ncc(C#N)c1NC(=O)C1CC(c2ccc(Cl)c(Cl)c2)=NO1 (stereo not drawn) | 0.2 | 4.1 | 84.7* | -4.7 | 0.5 | 51.3*
Oc1ccc(-c2cn3c(n2)SCC3)cc1O | 0.8 | 1.5 | 21.5 | -5.1 | 0.6 | 36.8
Cc1ccccc1C(=O)Nc1ccc2c(c1)OCO2 | 0.2 | . | 84.0* | . | 0.6 | 37.5
Cc1ccccc1NC(=O)CCSc1nnnn1-c1ccccc1 | . | -0.1 | . | 2.8 | . | .
O=C(CN1CCCCC1)Nc1ccccc1NC(=O)CN1CCCCC1 | 1.1 | 0.9 | -7.5 | -1.4 | 1.1 | -9.0
O=C(COc1ccc(Br)cc1)Nc1ccncc1 | 0 | 7.7 | 100.2* | -9.1 | 0 | 97.0*
CN1CCc2c(sc3c2C(=O)NC(c2ccco2)N3)C1 (stereo not drawn) | 1 | 11.8 | -2.6 | -12.4 | 1 | -4.7
Cc1cc(NC(=O)COc2ccc(Cl)cc2Cl)n(-c2ccccc2)n1 | 0.3 | -4.8 | 71.2* | 5.9 | 0.7 | 34.5
